Experimental data reported in PubChem BioAssay.
A number with no mark means an inactive call. Where a call stands in place of a potency, no number is given. For some assays here: Potency and affinity values are given separately. Activity calls are given as the source filed them. Unless noted, how the calls were made is not given here.

Experiments:
[1] = antimalarial activity against Dd2 strain (AID 2302;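 active means growth inhibition above 50% at the single 2 µM test dose, taken to imply half-maximal potency below 2 µM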); settings: P. falciparum Dd2 in RBCs, LDH growth readout, 72 h; at 2 µM; active compounds read high
[2] = human hepatoma cell viability loss – ATP luminescence, cytotoxicity control for P. falciparum antimalarial project, primary screen (AID 2303;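 active means inhibition above 50%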); settings: HepG2 viability, 24-48 h, at 10 µM, active compounds read high
[3] = molecular target: L-lactate dehydrogenase (Plasmodium falciparum (isolate CDC / Honduras)) (UniProt Q27743); test: PfLDH activity inhibition – cell lysate, 3D7 strain, counter-screen for P. falciparum growth inhibition project (AID 2304); settings: P. falciparum 3D7 crude extract, LDH APAD/NBT absorbance; at 2 µM; active compounds read high
[4] = inhibition of 3D7 malaria parasite growth – strain 3D7 (AID 2306); settings: P. falciparum 3D7 erythrocytic growth, LDH absorbance, 72 h; at 2 µM; active compounds read high
[5] = molecular target: Calcium-dependent protein kinase 1 (Plasmodium falciparum (isolate 3D7)) (UniProt P62344); test: PfCDPK1 kinase inhibitors, biochemical, TCAMS library (AID 1159585; cut-off not given, nearly all actives have IC50 up to about 0.98 µM;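 further: inhibitors leave more ATP so luminescence rises with inhibition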); settings: recombinant PfCDPK1, Kinase-Glo ATP depletion luminescence
[6] = molecular target: Plasmodium falciparum protein kinase 6 (PK6, PF3D7_1337100) (UniProt Q8IDW1); test: PfPK6 kinase inhibitors, biochemical, TCAMS library (AID 1159586); settings: recombinant PfPK6, Kinase-Glo ATP depletion luminescence
[7] = molecular target: Protein kinase 7 (PK7), Plasmodium falciparum 3D7 (PF3D7_0213400) (UniProt Q7YTF7); test: inhibition of Plasmodium PK7 catalytic activity – biochemical, TCAMS antimalarial set, Kinase-Glo luminescence (AID 1159587); settings: recombinant PfPK7, Kinase-Glo ATP depletion luminescence
[8] = molecular target: Calcium-dependent protein kinase 4 (Plasmodium falciparum (isolate 3D7)) (UniProt Q8IBS5); test: PfCDPK4 kinase inhibitors, biochemical, TCAMS library (AID 1159588; cut-off not given, nearly all actives have IC50 up to about 0.91 µM); settings: recombinant PfCDPK4, Kinase-Glo ATP depletion luminescence
Calcium-dependent protein kinase 4 (Plasmodium falciparum (isolate 3D7)), sequence (Q8IBS5 whole entry, looked up): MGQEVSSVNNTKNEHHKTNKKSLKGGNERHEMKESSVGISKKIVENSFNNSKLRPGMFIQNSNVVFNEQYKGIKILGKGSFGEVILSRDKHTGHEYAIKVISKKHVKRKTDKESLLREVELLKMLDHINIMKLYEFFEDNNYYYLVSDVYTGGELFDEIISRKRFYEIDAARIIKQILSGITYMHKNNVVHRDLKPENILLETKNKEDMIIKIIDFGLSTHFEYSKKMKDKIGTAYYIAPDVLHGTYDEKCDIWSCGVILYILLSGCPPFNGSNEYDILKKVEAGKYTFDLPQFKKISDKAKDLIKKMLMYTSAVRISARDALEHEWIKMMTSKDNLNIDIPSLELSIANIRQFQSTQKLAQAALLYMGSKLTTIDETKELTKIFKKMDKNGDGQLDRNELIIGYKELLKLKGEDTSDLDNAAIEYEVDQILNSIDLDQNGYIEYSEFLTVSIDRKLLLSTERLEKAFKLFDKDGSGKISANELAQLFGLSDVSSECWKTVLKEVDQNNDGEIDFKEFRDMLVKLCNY

L-lactate dehydrogenase (Plasmodium falciparum (isolate CDC / Honduras)), sequence (Q27743 whole entry, looked up): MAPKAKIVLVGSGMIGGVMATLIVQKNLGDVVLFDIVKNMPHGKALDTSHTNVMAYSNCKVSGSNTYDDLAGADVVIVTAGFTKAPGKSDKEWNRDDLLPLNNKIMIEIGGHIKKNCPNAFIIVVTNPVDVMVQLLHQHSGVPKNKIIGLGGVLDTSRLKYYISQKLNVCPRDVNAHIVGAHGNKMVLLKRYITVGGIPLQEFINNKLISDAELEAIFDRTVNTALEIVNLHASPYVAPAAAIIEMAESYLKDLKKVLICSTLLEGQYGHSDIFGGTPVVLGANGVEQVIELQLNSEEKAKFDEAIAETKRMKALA
Calcium-dependent protein kinase 1 (Plasmodium falciparum (isolate 3D7)), sequence (P62344 whole entry, looked up): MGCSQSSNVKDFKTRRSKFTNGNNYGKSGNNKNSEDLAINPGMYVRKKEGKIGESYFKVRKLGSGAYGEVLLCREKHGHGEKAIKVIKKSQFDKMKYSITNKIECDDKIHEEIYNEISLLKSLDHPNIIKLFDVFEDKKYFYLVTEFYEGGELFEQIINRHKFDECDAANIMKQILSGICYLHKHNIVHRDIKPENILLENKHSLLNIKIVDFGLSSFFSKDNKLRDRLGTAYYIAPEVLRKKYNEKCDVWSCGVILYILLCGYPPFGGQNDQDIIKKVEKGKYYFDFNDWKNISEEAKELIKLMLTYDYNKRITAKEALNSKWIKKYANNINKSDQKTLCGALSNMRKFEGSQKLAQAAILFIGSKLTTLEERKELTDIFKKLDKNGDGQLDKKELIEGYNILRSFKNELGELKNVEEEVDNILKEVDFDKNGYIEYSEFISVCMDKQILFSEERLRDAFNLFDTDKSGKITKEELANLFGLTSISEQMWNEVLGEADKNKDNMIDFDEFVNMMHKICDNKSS
Protein kinase 7 (PK7), Plasmodium falciparum 3D7 (PF3D7_0213400), sequence (Q7YTF7 1-343): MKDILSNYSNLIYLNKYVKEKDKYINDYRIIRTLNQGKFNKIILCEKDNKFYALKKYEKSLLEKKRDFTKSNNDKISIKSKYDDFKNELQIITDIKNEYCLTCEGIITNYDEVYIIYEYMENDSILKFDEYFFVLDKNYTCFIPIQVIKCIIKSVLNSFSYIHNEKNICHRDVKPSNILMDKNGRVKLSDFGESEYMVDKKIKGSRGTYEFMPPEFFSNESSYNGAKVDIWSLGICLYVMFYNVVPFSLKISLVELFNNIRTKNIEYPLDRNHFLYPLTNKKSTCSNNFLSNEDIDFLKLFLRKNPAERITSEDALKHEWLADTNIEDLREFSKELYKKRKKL
Plasmodium falciparum protein kinase 6 (PK6, PF3D7_1337100), sequence (Q8IDW1 1-305): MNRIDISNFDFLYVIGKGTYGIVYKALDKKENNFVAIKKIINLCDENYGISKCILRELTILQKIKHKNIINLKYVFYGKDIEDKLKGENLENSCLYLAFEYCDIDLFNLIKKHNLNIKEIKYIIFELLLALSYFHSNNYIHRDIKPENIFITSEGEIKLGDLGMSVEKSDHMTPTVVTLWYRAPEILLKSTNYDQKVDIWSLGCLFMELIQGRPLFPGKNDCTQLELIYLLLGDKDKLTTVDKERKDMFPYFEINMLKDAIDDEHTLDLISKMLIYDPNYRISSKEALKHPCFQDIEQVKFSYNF

Row | SMILES | growth inhibition [1] | inhibition [2] | inhibition [3] | growth inhibition [4] | outcome [5] | outcome [6] | outcome [7] | outcome [8]
1 | O=C(Nc1ccc(N2CCNCC2)cc1)c1ccn2ncc(-c3cccc(Cl)c3)c2n1 | 53% (active) | 79% (active) | -2% | 96% (active) | inactive | inactive | inactive | inactive
2 | Cc1cc(N[C@@H](CC(C)C)C(=O)NCc2cccc(F)c2)nc(Nc2ccccc2)n1 | 76% (active) | -5% | 2% | 100% (active) | inactive | inactive | inactive | inactive
3 | CN(CCN1CCC(c2c[nH]c3ccccc23)CC1)c1ccc(-c2nc3cc(Cl)c(Cl)cc3[nH]2)cc1 | 101% (active) | 22% | -1% | 101% (active) | inactive | inactive | inactive | inactive
4 | Cc1cccc(Nc2nc3nonc3nc2Nc2cccc(Cl)c2Cl)c1C | 95% (active) | 88% (active) | 2% | 91% (active) | inactive | inactive | inactive | inactive
5 | Cc1cnc(NCC2CCCCC2)nc1NCC(=O)Nc1ccccc1 | 51% (active) | 21% | 0% | 90% (active) | inactive | inactive | inactive | inactive
6 | O=[N+]([O-])c1ccccc1C=NNc1ccnc2ccccc12 | 98% (active) | 3% | 2% | 101% (active) | inactive | inactive | inactive | inactive
7 | CCOC(=O)c1c(SCc2cccc(F)c2F)[nH]c2ccccc2c1=O | 95% (active) | 1% | -2% | 98% (active) | inactive | inactive | inactive | inactive
8 | CCOC(=O)c1ccc(NC(=O)Nc2cccc(-c3cccc(-c4nc5ccc(F)cc5[nH]4)c3)c2)cc1 | 100% (active) | 85% (active) | 6% | 101% (active) | inactive | inactive | inactive | inactive
9 | CCC(CC)n1cc2c(ccc3nc(N)nc(N)c32)n1 | -2% | 61% (active) | 4% | 91% (active) | inactive | inactive | inactive | inactive
10 | COc1ccc(C(=O)Nc2ccc(-c3ccc([N+](=O)[O-])cc3)cc2)cc1CCCN(C)C | 9% | 20% | 1% | 98% (active) | inactive | inactive | inactive | inactive
11 | COc1cccc(Cc2cnc3nc(N)nc(N)c3c2C)c1 | 76% (active) | 57% (active) | 0% | 94% (active) | inactive | inactive | inactive | inactive
12 | O=C(/C=C/c1ccc(Cl)cc1)NCCCCCN1CCCN(C(=O)Nc2cccc(Cl)c2)CC1 | 10% | 19% | -3% | 85% (active) | inactive | inactive | inactive | inactive
13 | CC(=O)N1c2ccccc2C(C)=CC1(C)C | 11% | 3% | 1% | 97% (active) | inactive | inactive | inactive | inactive
14 | O=C(/C=C/c1ccc(Cl)c(Cl)c1)NCCCCCCN1CCCN(C(=O)Nc2ccc(F)c(Cl)c2)CC1 | 1% | 30% | 0% | 98% (active) | inactive | inactive | inactive | inactive
15 | c1cc(COc2ccc(C3=NCCN3)cc2)nc(COc2ccc(C3=NCCN3)cc2)c1 | 98% (active) | 8% | -2% | 100% (active) | inactive | inactive | inactive | inactive
16 | Cc1cccc2[nH]c(-c3ccc(-c4ccc(NC(=O)NCc5ccc(F)cc5)cc4)cc3)nc12 | 99% (active) | 70% (active) | -3% | 100% (active) | inactive | inactive | inactive | inactive
17 | CCCC(C)NC[C@@H](O)[C@H](Cc1ccccc1)NC(=O)c1cc(NCC)cc(N2CCCCS2(=O)=O)c1 (stereo not given in full) | 98% (active) | -4% | -2% | 101% (active) | inactive | inactive | inactive | inactive
18 | COc1ccc2c(c1)CCN(CCN1CCC(CNC(=O)c3ccc(-c4ccc(C#N)cc4)cc3)CC1)C2 | 51% (active) | 40% | 2% | 100% (active) | inactive | inactive | inactive | inactive
19 | COc1cc(/C=C/C(=O)NCC(CCNc2cc(=O)c3ccccc3[nH]2)NCc2cc(Br)cc(Br)c2)cc(OC)c1 (stereo not given) | 28% | -11% | -4% | 90% (active) | inactive | inactive | inactive | inactive
20 | O=C(Nc1ccc(Cl)cc1)Nc1ccc(-c2cccc(-c3nc4ccc(F)cc4[nH]3)c2)cc1 | 96% (active) | 74% (active) | -1% | 101% (active) | inactive | inactive | inactive | inactive

Row | SMILES | growth inhibition [1] | inhibition [2] | inhibition [3] | growth inhibition [4] | outcome [5] | outcome [6] | outcome [7] | outcome [8]
21 | CC(=O)c1cc(N2CCCC2)ccc1N | 97% (active) | 1% | -2% | 97% (active) | inactive | inactive | inactive | inactive
22 | O=C(C1CCN(C(c2ccccc2)c2ccc(Cl)c(Cl)c2)CC1)N1CC=CC1 (stereo not given) | 84% (active) | 1% | 7% | 89% (active) | inactive | inactive | inactive | inactive
23 | Oc1ccc(-c2ccccc2)cc1CNC1CCCCC1 | 100% (active) | 24% | -3% | 95% (active) | inactive | inactive | inactive | inactive
24 | O=C(NC1CCN(Cc2ccccc2O)C1)c1ccc(Cl)c(Cl)c1 (stereo not given) | 62% (active) | -9% | -1% | 92% (active) | inactive | inactive | inactive | inactive
25 | Cc1ccc(OCCCCONC(=O)c2ccccc2)cc1 | 1% | 6% | -2% | 96% (active) | inactive | inactive | inactive | inactive
26 | CC(C)(C)NS(=O)(=O)c1cc(C(=O)N2CCC(CCN3CCC(C(=O)c4ccc(F)cc4)CC3)(c3cccc(F)c3)CC2)c(Cl)cc1F | 99% (active) | -1% | 4% | 99% (active) | inactive | inactive | inactive | inactive
27 | Cc1nc(N)nc(N)c1OCc1ccc(Cl)c(Cl)c1 | 5% | 14% | -2% | 97% (active) | inactive | inactive | inactive | inactive
28 | CCOC(=O)c1c(NC(=O)c2ccccc2)sc2c(O)c(CNC3CCCCC3)ccc12 | 98% (active) | 6% | 1% | 99% (active) | inactive | inactive | inactive | inactive
29 | CCNc1cc(C(=O)N[C@@H](Cc2ccccc2)[C@H](O)CNC(CC)c2cccc(Cl)c2)cc(N2CCCCS2(=O)=O)c1 (stereo not given in full) | 98% (active) | 12% | -2% | 100% (active) | inactive | inactive | inactive | inactive
30 | CCCCCC(C)NC[C@@H](O)[C@H](Cc1ccccc1)NC(=O)c1cc(NCC)cc(N2CCCCS2(=O)=O)c1 (stereo not given in full) | 79% (active) | 3% | 0% | 98% (active) | inactive | inactive | inactive | inactive
31 | O=C(Cn1c(CCc2cccc(F)c2F)nc(=O)c2ccccc21)N(CCN1CCCC1)Cc1ccc(-c2ccc(C(F)(F)F)cc2)cc1 | 37% | 63% (active) | -1% | 101% (active) | inactive | inactive | inactive | inactive
32 | Fc1ccc2nc(-c3cccc(-c4ccc(CN5CCN(CCN6CCOCC6)CC5)cc4)c3)[nH]c2c1 | 100% (active) | 30% | -3% | 101% (active) | inactive | inactive | inactive | inactive
33 | COc1ccc(NC(=O)/C=C/c2ccccc2Cl)cc1OCCN1CCC(Cc2cc3ccccc3[nH]2)CC1 | 8% | 56% (active) | 0% | 92% (active) | inactive | inactive | inactive | inactive
34 | CCOC(=O)c1c(C)n(-c2ccc(Cl)cc2)c2ccc(OC(=O)C=Cc3ccccc3)cc12 | 92% (active) | 3% | -2% | 99% (active) | inactive | inactive | inactive | inactive
35 | CC(C)(C)OC(=O)NCc1ccc(Nc2nnc(-c3cccc(C(=O)NCc4cc(C(F)(F)F)cc(C(F)(F)F)c4)c3)o2)cc1 | 13% | 4% | 0% | 90% (active) | inactive | inactive | inactive | inactive
36 | CCc1c(CCNC/C=C/C=C/CNCCc2ccc(OC)c(OC)c2CC)ccc(OC)c1OC | 99% (active) | 75% (active) | 3% | 100% (active) | inactive | inactive | inactive | inactive
37 | Cc1onc(-c2c(Cl)cccc2Cl)c1C(=O)NC1=NC(C)(C)ON1c1ccccc1 | 36% | 6% | 1% | 97% (active) | inactive | inactive | inactive | inactive
38 | CC1CCc2sc(-c3nnc(SC(C)C(=O)N4CCCC4)o3)cc2C1 (stereo not given) | 94% (active) | 1% | 2% | 93% (active) | inactive | inactive | inactive | inactive
39 | Cn1nc(C(F)(F)F)c(-c2ccc(Br)cc2)c1NC(=O)Cc1ccccc1F | 100% (active) | 6% | -1% | 102% (active) | inactive | inactive | inactive | inactive
40 | Cc1ccc(N)cc1-c1nc(NC2CC(C)(C)NC(C)(C)C2)nc2c1ccc(=O)n2-c1c(F)cccc1F | 1% | 0% | -5% | 98% (active) | inactive | inactive | inactive | inactive
